Assay outcomes (PubChem)
The list is not random: actives were taken first. Their share in the collection is about 0.42%.
LMNA splice mod = qHTS Assay for Modulators of Lamin A Splicing; Potency, µM (series often up to 46.1 µM), inactives show top-dose ratio change, negative = inhibition, hits mostly inhibitors; AID 1487, 2009; HeLa LMNA splicing GFP/RFP minigene ratio, 48 h; actives 0.01% (n = 200,000); active means well fitted inhibition curve with a large enough effect in the signal ratio, with a control signal flat, not every such curve was filed as active; the % refers to the signal ratio
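S3 HeLa cells stably expressing lamin A-EGFP splicing minigene plus DsRed2, 600 cells/well, 48 h compound exposure at 37C. Laser-scanning cytometry; analysed as GFP (500-530 nm)/RFP (575-640 nm) total intensity ratio; 0.5% DMSO vehicle.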
aGlu spleen mod = qHTS Assay for Inhibitors and Activators of Human alpha-Glucosidase From Spleen Homogenate. AID 2112, 2009. Lysosomal alpha-glucosidase (Homo sapiens), P10253. actives 0.006% (n = 240,000). human spleen homogenate, 4-MU-alpha-glucoside fluorescence. Potency, µM (top dose mostly 79.9 µM), for the others: at the top dose activity change, negative = inhibition, usual class: inhibitors;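 further: 0% = enzyme with vehicle and -100% = no enzyme basal signal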
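Human spleen homogenate (1 ug) incubated with compounds and 1 mM 4-methylumbelliferyl-alpha-D-glucopyranoside in pH 5.0 citrate/phosphate buffer, 37 C, 40 min. Stopped at pH 10; 4-MU fluorescence (Ex 365/Em 440 nm); AC50 by Hill fit.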
N370S GC mod = qHTS Assay for Inhibitors and Activators of N370S glucocerebrosidase as a Potential Chaperone Treatment of Gaucher Disease. Lysosomal acid glucosylceramidase (Homo sapiens), P04062. N370S GC spleen homogenate, 4MU-glucoside fluorescence. Potency, µM (top dose mostly 59.4 µM), for inactives: at the highest dose activity change, negative = inhibition, usual class: inhibitors. actives 0.092% (n = 330,000). AID 2101, 2009;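 further: 0% = full enzyme activity and -100% = no enzyme basal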
GAA inhib = qHTS Assay for Inhibitors of Human alpha-Glucosidase as a Potential Chaperone Treatment of Pompe Disease; Lysosomal alpha-glucosidase (Homo sapiens), P10253; purified human GAA, 4-MU-alpha-glucoside fluorescence; Potency, µM (top dose mostly 76.9 µM), without a hit: top-dose activity change, negative = inhibition, most hits filed as inhibitors; actives 0.005% (n = 200,000);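 further: plate controls were uninhibited enzyme wells for no effect and no-enzyme background for full effect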
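Human enzyme at 4 nM with 400 uM 4-methylumbelliferyl-alpha-D-pyranoside, citrate/phosphate buffer pH 5.0, 0.005% Tween-20, 20 min at room temperature. Compounds up to 77 uM. 4-MU fluorescence (Ex 365/Em 440) read after NaOH/glycine stop; AC50 from Hill fit.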
GAA glycogen = qHTS Assay for Inhibitors and Activators of Human alpha-Glucosidase Cleavage of Glycogen; Lysosomal alpha-glucosidase (Homo sapiens), P10253; recombinant GAA, glycogen substrate, Amplex Red glucose oxidase fluorescence; Potency, µM (top dose mostly 76.4 µM), without a hit: at the highest dose activity change, negative = inhibition, most hits filed as inhibitors; actives 0.38% (n = 300,000);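 further: 0% = full enzyme reaction and -100% = no-enzyme basal signal; the screen sought inhibitors and activators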
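qHTS, 1536-well; enzyme 4 nM final; cpd up to 77 uM; substrate bovine liver glycogen 30 ug; 50 mM citrate/phosphate pH 5.0, 0.01% Tween-20; 37 C, 40 min; Amplex Red detection 45 min RT; Hill fit → AC50.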
An asterisk follows results filed as active; [ ] = another dose, or the depositor's remark. Unless noted, the call rests on the fitted dose curve; in most records, active means well fitted curve in the direction sought with a large enough effect; inconclusive means small, poorly fitted or top-dose-only effect, or another doubt; inactive means no such curve, though single readings can be large; an effect the other way counts as inactive or inconclusive. Unless noted, on the % scale 0 is the no-effect control and ±100 the full control effect; potency means the concentration at half of the fitted maximal effect.

What do the screens show for `CCCCC[C@H](O)/C=C/C=C\C/C=C\C/C=C\CCCC(=O)O`?
aGlu spleen mod: -1%; N370S GC mod: -4%

Results for Nc1[nH]nc2nc3ccccc3cc12 ?
aGlu spleen mod: -4%; N370S GC mod: 9%; GAA inhib: -1%; GAA glycogen: inconclusive

Results for NNC(=O)c1cc(-c2ccccc2)sc1N ?
aGlu spleen mod: 1%; N370S GC mod: -7%; GAA glycogen: 5µM*

What do the screens show for `Cc1c(NC(C)C)c(=O)n(-c2ccccc2)n1C`?
LMNA splice mod: 11%; aGlu spleen mod: -7%; N370S GC mod: -1%

Results for CCC(=O)NCCCC[C@H](NC(=O)OCc1ccccc1)C(=O)Nc1ccc2c(C)cc(=O)oc2c1 ?
aGlu spleen mod: 0%; N370S GC mod: 1%

What do the screens show for `CC[C@H](C)[C@H](NC(=O)[C@@H](NC(=O)[C@@H](NC(=O)[C@H](CCC(=O)O)NC(=O)[C@H](CCC(=O)O)NC(=O)[C@H](CCC(=O)O)NC(=O)[C@H](C)NC(=O)[C@@H](N)CC(C)C)C(C)C)C(C)C)C(=O)N[C@@H](CCCNC(=N)N)C(=O)N[C@@H](CO)C(=O)N[C@@H](C)C(=O)N[C@@H](CC(N)=O)C(=O)N[C@@H](Cc1ccccc1)C(=O)N[C@H](C(=O)N[C@@H](CC(=O)O)C(=O)N[C@@H](CC(N)=O)C(=O)O)[C@@H](C)O`?
aGlu spleen mod: 1%; N370S GC mod: -3%
